Measured values from PubChem BioAssay (NCATS).
Records with an inconclusive call do not appear. Active and inactive are the calls of the source. Unless noted, calls come from the whole dose curve; as a rule, active = well fitted curve in the direction sought with a large enough effect in the repeat runs; inconclusive = weak or mixed curves; inactive = no such curve, though single readings can be large; an effect the other way counts as inactive or inconclusive.

Columns and labels:
[1] = Primary qHTS for small molecule stabilizers of the endoplasmic reticulum resident proteome: Secreted ER Calcium Modulated Protein (SERCaMP) assay (AID 1508630; active = well fitted curve in the direction sought with a large enough effect; an effect the other way counts as inactive or inconclusive; note: % is set by controls: 0 for no effect and ±100 for the full control effect)
Procedure, shortened: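 The SH-SY5Y reporter protocol was run at 3 concentrations up to 38.3 uM (primary) or 11 concentrations (follow-up): 16 h compound, 100 nM thapsigargin for 4 h, then extracellular luciferase luminescence.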

[2] = A High-Content qHTS Against Drug Library for the Identification of Small Molecules that Inhibit DYT1 Early Onset Primary Dystonia-Associated Cell Pathology (AID 1645839; calls by dose curve; note: series mostly up to about 46 µM)
Procedure, shortened: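 Induced EGFP-delE TorsinA cells are imaged after 48 h of compound treatment. Punctate fusion-protein distribution gives the %pathology value, while nuclei counts flag toxicity. Wild-type EGFP-hTOR1A cells define the normal pattern.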

[3] = target: Cytochrome P450 2D6 (Homo sapiens) (UniProt P10635); experiment: Cytochrome P450 family 2 subfamily D member 6 (CYP2D6) small molecule antagonists: luciferase biochemical (cell-free) qHTS assay (AID 1645840); note: nearly all actives have a fitted effect of over 55% in size; note: potency is the fitted concentration of half-maximal effect
Cytochrome P450 2D6 (Homo sapiens), sequence (P10635 whole entry, looked up): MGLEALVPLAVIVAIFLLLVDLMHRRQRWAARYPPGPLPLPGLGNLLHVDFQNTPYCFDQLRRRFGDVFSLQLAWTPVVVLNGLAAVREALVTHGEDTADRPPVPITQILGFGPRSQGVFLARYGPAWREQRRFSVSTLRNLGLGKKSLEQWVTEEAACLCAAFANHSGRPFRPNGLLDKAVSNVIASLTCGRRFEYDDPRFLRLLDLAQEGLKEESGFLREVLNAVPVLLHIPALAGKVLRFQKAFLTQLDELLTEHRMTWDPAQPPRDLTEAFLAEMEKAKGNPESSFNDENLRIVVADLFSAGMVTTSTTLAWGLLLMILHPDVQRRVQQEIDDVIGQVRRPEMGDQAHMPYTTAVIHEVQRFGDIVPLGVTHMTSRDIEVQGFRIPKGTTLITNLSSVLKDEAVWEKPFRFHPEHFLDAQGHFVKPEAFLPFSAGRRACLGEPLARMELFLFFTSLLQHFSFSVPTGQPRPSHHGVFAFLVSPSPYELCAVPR
Procedure, shortened: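 P450-Glo CYP2D6 system: proluciferin substrate converted by enzyme to luciferin, read by luminescence proportional to activity. Enzyme-substrate mix with compound 10 min at room temperature, then NADPH regeneration 1 h before detection reagent.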

[4] = target: Cytochrome P450 2C9 (Homo sapiens) (UniProt P11712); experiment: Cytochrome P450 family 2 subfamily C member 9 (CYP2C9) small molecule antagonists: luciferase biochemical (cell-free) qHTS assay (AID 1645842); note: nearly all actives have a fitted effect of over 55% in size; note: potency is the fitted concentration of half-maximal effect
Cytochrome P450 2C9 (Homo sapiens), sequence (P11712 whole entry, looked up): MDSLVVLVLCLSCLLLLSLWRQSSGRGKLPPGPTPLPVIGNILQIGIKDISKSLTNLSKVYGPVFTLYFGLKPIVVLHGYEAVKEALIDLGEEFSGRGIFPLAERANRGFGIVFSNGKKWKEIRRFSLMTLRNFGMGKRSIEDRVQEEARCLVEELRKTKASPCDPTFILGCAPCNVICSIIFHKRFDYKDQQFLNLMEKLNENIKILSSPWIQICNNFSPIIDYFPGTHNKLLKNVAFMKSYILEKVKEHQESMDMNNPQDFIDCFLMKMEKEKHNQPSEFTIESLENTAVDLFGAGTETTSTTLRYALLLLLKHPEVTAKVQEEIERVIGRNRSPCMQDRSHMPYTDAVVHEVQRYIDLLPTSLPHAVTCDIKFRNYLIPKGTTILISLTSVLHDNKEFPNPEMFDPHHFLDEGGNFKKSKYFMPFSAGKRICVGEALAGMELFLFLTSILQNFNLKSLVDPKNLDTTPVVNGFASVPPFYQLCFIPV
Procedure, shortened: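 P450-Glo CYP2C9 system: proluciferin substrate with enzyme in mix containing 0.4% BSA, 10 min at room temperature, then NADPH regeneration solution added and incubated 1 h at 37C. Detection reagent stopped reaction; luminescence read after 20 min as RLU.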

[5] = Confirmatory qHTS for small molecule stabilizers of the endoplasmic reticulum resident proteome: Secreted ER Calcium Modulated Protein (SERCaMP) assay (AID 1508628; active = well fitted curve in the direction sought with a large enough effect; an effect the other way counts as inactive or inconclusive; note: nearly all actives have a fitted effect of over 40% in size; note: potency is the fitted concentration of half-maximal effect)
Procedure, shortened: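 GLuc-SERCaMP-expressing SH-SY5Y cells, pretreated 16 h with compound, are challenged with thapsigargin to empty ER calcium stores; after 4 h, coelenterazine is added directly to the medium and luminescence is imaged.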

[6] = Primary qHTS for inhibitors of nuclear receptor binding SET domain protein 2 (NSD2) in an isogenic RCH-ACV NSD2 p.E1099K mutant (9B) (AID 1645876; active = well fitted curve in the direction sought with a large enough effect; an effect the other way counts as inactive or inconclusive; note: nearly all actives have a fitted effect of over 70% in size)
[7] = target: Cytochrome P450 3A4 (Homo sapiens) (UniProt P08684); experiment: Cytochrome P450 family 3 subfamily A member 4 (CYP3A4) small molecule antagonists: luciferase qHTS assay (AID 1645841); note: nearly all actives have a fitted effect of over 45% in size
Cytochrome P450 3A4 (Homo sapiens), sequence (P08684 whole entry, looked up): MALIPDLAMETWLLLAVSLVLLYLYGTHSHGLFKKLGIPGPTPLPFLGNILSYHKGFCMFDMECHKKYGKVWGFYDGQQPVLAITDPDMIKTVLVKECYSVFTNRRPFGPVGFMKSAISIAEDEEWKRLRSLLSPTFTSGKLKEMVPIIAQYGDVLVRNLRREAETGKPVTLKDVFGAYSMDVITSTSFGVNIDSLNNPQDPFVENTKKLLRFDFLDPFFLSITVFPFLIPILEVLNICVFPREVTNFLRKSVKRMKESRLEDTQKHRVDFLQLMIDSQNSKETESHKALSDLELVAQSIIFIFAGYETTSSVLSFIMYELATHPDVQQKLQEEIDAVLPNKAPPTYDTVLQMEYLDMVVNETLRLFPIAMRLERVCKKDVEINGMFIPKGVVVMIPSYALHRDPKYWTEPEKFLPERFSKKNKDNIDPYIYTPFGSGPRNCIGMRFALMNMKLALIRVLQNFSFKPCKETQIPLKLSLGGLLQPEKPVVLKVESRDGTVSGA
Procedure, shortened: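 P450-Glo CYP3A4 enzyme with proluciferin substrate was preincubated with DMSO-dissolved compounds for 10 min at room temperature. NADPH regeneration solution started a 1 h reaction. Detection reagent stopped it, and luminescence was read after 20 min.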

[8] = Cell Viability qHTS for small molecule stabilizers of the endoplasmic reticulum resident proteome (AID 1508629; active = well fitted curve in the direction sought with a large enough effect; an effect the other way counts as inactive or inconclusive;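 note: human SH-SY5Y neuroblastoma cells carrying the GLuc-SERCaMP reporter; compound exposure about 46 h in total before the viability read; % is set by controls: 0 for no effect and ±100 for the full control effect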); settings: cell viability counter-screen, 100 nM thapsigargin for final 4 h
[9] = Primary qHTS for inhibitors of nuclear receptor binding SET domain protein 2 (NSD2) in an RCH-ACV wild type WT cells (2C) (AID 1645877; active = well fitted curve in the direction sought with a large enough effect; an effect the other way counts as inactive or inconclusive; note: % is set by controls: 0 for no effect and ±100 for the full control effect; nearly all actives have a fitted effect of over 70% in size)
[10] = NCATS anti-infectives library activity on HEK293 viability as a counter-qHTS vs the C. elegans viability qHTS (AID 1745854; active = well fitted curve in the direction sought with a large enough effect; an effect the other way counts as inactive or inconclusive;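 note: HEK293 cells exposed to compounds for 24 hr before the viability read; % is set by controls: 0 for no effect and ±100 for the full control effect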)
Procedure, shortened: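 Compound titrations (final up to 41.7 uM) were incubated with HEK293 cells for 24 hr at 37C under 5% CO2. Viable cells were quantified with CellTiter-Glo after 10 min at ambient temperature.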

OC[C@@H](O)[C@@H](O)[C@H](O)[C@H](O)CO
inactive: outcome [1] | Potency [2] | Potency [3] | Potency [4]

CCS(=O)(=O)CCn1c([N+](=O)[O-])cnc1C
inactive: outcome [1] | Potency [2]

Cc1ccc2c(c1)c1c3n2CCNC3CCC1 (configuration not stated)
inactive: Potency [5] | outcome [1] | Potency [6]

Cc1onc(-c2ccccc2)c1-c1ccc(S(N)(=O)=O)cc1
inactive: outcome [1] | Potency [2]

NC(=O)c1ccc([N+](=O)[O-])cc1Cl
inactive: outcome [1] | Potency [2] | Potency [3] | Potency [4]

O=C(O)CNC(=O)c1ccccc1I
inactive: outcome [1] | Potency [2] | Potency [3] | Potency [4]

O=C(O)c1ccccc1C(=O)Nc1ccc(S(=O)(=O)Nc2nccs2)cc1
inactive: outcome [1] | Potency [2] | Potency [3] | Potency [4] | Potency [6]

NNC(=O)CP(=O)(c1ccccc1)c1ccccc1
inactive: outcome [1] | Potency [2] | Potency [3]
active: Potency [4] 15.5 µM

CC(=O)NS(=O)(=O)c1ccc(N)cc1
inactive: outcome [1] | Potency [2] | Potency [3] | outcome [7] | Potency [6]

Cn1c(=O)c2c(ncn2CCO)n(C)c1=O
inactive: outcome [1] | Potency [2] | Potency [3] | Potency [4] | Potency [6]

CC1(c2ccccc2)OC(C(=O)O)=CC1=O (configuration not stated)
inactive: outcome [1] | Potency [2] | Potency [3] | outcome [7] | Potency [4]

CCCOC(=O)c1ccc(N)cc1
inactive: outcome [1] | Potency [2] | Potency [3]

Cn1cc(C(=O)[C@@H]2CCc3nc[nH]c3C2)c2ccccc21
inactive: max response [8] 11.5% | Potency [2] | Potency [4]
active: Potency [3] 12.3 µM

O=C(O)Cc1ccc(CCNS(=O)(=O)c2ccc(Cl)cc2)cc1
inactive: outcome [1] | Potency [2] | Potency [3]

CC(=O)N(CC(O)CN(C(C)=O)c1c(I)c(C(=O)NCC(O)CO)c(I)c(C(=O)NCC(O)CO)c1I)c1c(I)c(C(=O)NCC(O)CO)c(I)c(C(=O)NCC(O)CO)c1I (configuration not stated)
inactive: outcome [1] | Potency [2] | Potency [3] | outcome [7] | Potency [4] | Potency [6]

CC1CCN(CCCC(=O)c2ccc(F)cc2)CC1
inactive: outcome [1] | Potency [2] | Potency [4] | Potency [6]
active: Potency [3] 0.195 µM

CC(CSC(=O)c1ccccc1)C(=O)N1C[C@@H](Sc2ccccc2)C[C@H]1C(=O)O (some centres not stated)
inactive: outcome [1] | Potency [2] | Potency [3] | Potency [4] | Potency [6]

CCOc1ccccc1O[C@H](c1ccccc1)[C@H]1CNCCO1
inactive: max response [8] 9.87% | Potency [2] | Potency [4]
active: Potency [5] 22.4 µM

CCN(CC)C(=O)c1cccc(C)c1
inactive: Potency [5] | max response [8] 12.2% | Potency [2] | Potency [3] | Potency [4] | Potency [6]

NC(N)=NS(=O)(=O)c1ccc(N)cc1
inactive: outcome [1] | Potency [2] | Potency [3] | outcome [7] | Potency [4] | Potency [6]

CCOc1ccc(C(=O)OCCN(CC)CC)cc1
inactive: outcome [1] | Potency [2] | Potency [4] | Potency [6]
active: Potency [3] 2.72 µM

O=C(O)c1ccc[n+]([O-])c1
inactive: outcome [1] | Potency [2] | Potency [3] | Potency [4]

C=CCN1C[C@H](C(=O)N(CCCN(C)C)C(=O)NCC)C[C@@H]2c3cccc4[nH]cc(c34)C[C@H]21
inactive: outcome [1] | Potency [2] | Potency [4] | Potency [6]
active: Potency [3] 1.55 µM

O=c1[nH]c2cc(C(F)(F)F)c(N3CCOCC3)cc2n(CP(=O)(O)O)c1=O
inactive: outcome [1] | Potency [2] | Potency [3] | Potency [4]

COc1ccc(C(=O)N2CCN(CC(=O)N3CCOCC3)CC2)cc1
inactive: Potency [5] | max response [8] 17.3% | Potency [2] | Potency [3] | Potency [4] | Potency [6]

CCN1CC(CCN2CCOCC2)C(c2ccccc2)(c2ccccc2)C1=O (configuration not stated)
inactive: outcome [1] | Potency [2] | Potency [4]
active: Potency [3] 0.436 µM

O=C(Cn1ccnc1[N+](=O)[O-])NCc1ccccc1
inactive: outcome [1] | Potency [2] | Potency [3] | Potency [4] | Potency [6]

CCN(CC)CC1CCCCN1CC(=O)N1c2ccccc2C(=O)Nc2cccnc21 (configuration not stated)
inactive: outcome [1] | Potency [2] | Potency [3] | outcome [7]

COC(=O)c1ccccc1C(=O)c1ccc(OCCN2CCCCC2)cc1
inactive: outcome [1] | Potency [2] | Potency [4] | Potency [6] | Potency [9]
active: Potency [3] 11 µM

Nc1ncnc2c1ncn2[C@@H]1O[C@H](COP(=O)(O)O)[C@@H](O)[C@H]1O
inactive: outcome [1] | Potency [2] | Potency [3] | Potency [4] | Potency [6]

CCCCCCCCCCCCCCCCN
inactive: outcome [1] | Potency [2] | Potency [3] | outcome [7] | Potency [4]

OCc1ccc(Cl)cc1Cl
inactive: outcome [1] | Potency [2] | Potency [3] | outcome [7] | Potency [4] | Potency [6] | Potency [9] | outcome [10]

Nc1c2c(nc3c1CCC3)CCCC2
inactive: outcome [1] | Potency [2] | Potency [4] | Potency [6] | Potency [9]
active: Potency [3] 12.3 µM
